# Source: PubChem BioAssay (NCATS)
# Values joined by “and” are separate entries in the source; they are usually repeats but may differ in a detail not shown here. Equal entries are not always repeated. Results filed as inconclusive are left out. A call without a number means that no potency is given here. A number with no mark means an inactive call. Active and inactive are the calls of the source. Unless noted, calls come from the whole dose curve; as a rule, active = well fitted curve in the direction sought with a large enough effect; inconclusive = small, poorly fitted or top-dose-only effect, or another doubt; inactive = no such curve, though single readings can be large; an effect the other way counts as inactive or inconclusive.
# Assays:
# [1] = qHTS Assay for Identifying Gametocytocidal Compounds (AID 743244);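 note: actives lower the fluorescent signal which means gametocytes are killed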; conditions: P. falciparum 3D7 stage III-V gametocytes, alamarBlue, 72 h; max response: active compounds read low
# Procedure, shortened: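 3D7 gametocytes, stages III–V, 20,000/well; cpd 72 h, 37 °C/5% CO2; + alamarBlue 24 h; fluor. Ex 525/Em 598.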
# [2] = qHTS assay to identify small molecule inhibitors of chordoma cells - UCH-2 (AID 1259356); conditions: UCH-2 chordoma viability, CellTiter-Glo ATP luminescence, 48 h; series mostly up to 46.1 µM
# [3] = qHTS assay to identify small molecule inhibitors of chordoma cells - UCH-1 (AID 1259355); conditions: UCH-1 chordoma viability, CellTiter-Glo, 48 h, combination, with auranofin plus four topoisomerase inhibitors; series mostly up to 46.1 µM; note: nearly all actives have a fitted effect of over 55% in size; note: potency is the fitted concentration of half-maximal effect
# Procedure, shortened: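 Cells (800/well) were seeded and left overnight at 37 C, 5% CO2, then treated with drugs at 15 concentrations plus a combination mix of auranofin, camptothecin, doxorubicin, rubitecan and topotecan. Viability after 48hr was read by CellTiter-Glo luminescence.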
# [4] = qHTS assay for small molecule agonists of the antioxidant response element (ARE) signaling pathway measured by Nrf2-dependant transcriptional activity - cell viability counter screen (AID 720653; active = well fitted curve in the direction sought with a large enough effect in the repeat runs; an effect the other way counts as inactive or inconclusive); conditions: ARE-bla HepG2 viability, CellTiter-Glo ATP luminescence, 16 h; active compounds read low
# Procedure, shortened: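 ARE-bla HepG2 cells treated with compounds for 16 h at 37C; this counter screen measures viability as intracellular ATP by CellTiter-Glo luminescence after 30 min at room temperature.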
# [5] = qHTS assay for small molecule antagonists of the retinoid-related orphan receptor gamma (ROR-gamma) signaling pathway - cell viability counter screen (AID 720652; active = well fitted curve in the direction sought with a large enough effect in the repeat runs; an effect the other way counts as inactive or inconclusive;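 note: CHO reporter cells with doxycycline-induced ROR-gamma expression; compound exposure lasted 16 hr before ATP read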); conditions: RORgamma reporter cell line viability counter screen; series mostly up to 92.2 µM
# Procedure, shortened: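 Counter screen in CHO cells carrying TET-inducible ROR-gamma and an ROR response element-luciferase reporter; cells plated 5 hr, compound pinned, doxycycline added, then 16 hr at 37 C. Viability read as intracellular ATP by CellTiter-Glo luminescence.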
# [6] = qHTS assay for cell viability of HEK293 cells (AID 743288); conditions: ATP luminescence (CellTiter-Glo), 18 h, active compounds read low; note: nearly all actives have a fitted effect of over 50% in size
# Procedure, shortened: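 The Tox21 protocol used parental HEK293 cells treated for 18 h at 37 C with compounds delivered by pintool; ATP-coupled luminescence after 30 min at room temperature gave viability.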
# [7] = qHTS assay for cell viability of the p53RE-bla HCT-116 cell line (AID 743292); conditions: p53RE-bla HCT-116 viability, ATP luminescence, 16 h; series mostly up to 95 µM; note: nearly all actives have a fitted effect of over 55% in size
# Procedure, shortened: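 Quantitative high-throughput format: compounds in DMSO were pinned onto p53RE-bla HCT-116 cells (4,000/well) and incubated 16 h at 37 C. Total intracellular ATP, read by CellTiter-Glo luminescence, reflects viable cell number.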
smiles,measurement,setting,value
C=CCSSSCC=C,max response,[1],-8.99%
same,Potency,[2],inactive
Nc1c(N=Nc2ccc(-c3ccc(N=Nc4cc(S(=O)(=O)O)c5ccccc5c4N)cc3)cc2)cc(S(=O)(=O)O)c2ccccc12,max response,[1],13.5%
same,Potency,[3],inactive
CO[C@H]1C=CO[C@@]2(C)Oc3c(C)c(O)c4c(O)c(c5c(c4c3C2=O)=NC2(CCN(CC(C)C)CC2)N=5)NC(=O)/C(C)=C\C=C/[C@H](C)[C@H](O)[C@@H](C)[C@@H](O)[C@@H](C)[C@H](OC(C)=O)[C@@H]1C,Potency,[2],inactive
O=CCCCC=O,max response,[4],-17.7%
same,max response,[1],-1.12%
same,Potency,[2],inactive
CCOc1ccc2c(c1)C(C)=CC(C)(C)N2,outcome,[5],inactive
same,max response,[4],-1.53% and -25.3%
same,max response,[6],-17.1% and -27.7%
same,outcome,[7],inactive
same,Potency,[2],inactive
CC(Oc1ccccc1)C(=O)N[C@@H]1C(=O)N2[C@@H]1SC(C)(C)[C@@H]2C(=O)O (stereo not given in full),max response,[1],15.7%
same,Potency,[2],inactive
IC(I)I,outcome,[5],inactive
same,max response,[4],1.96% and -3.08%
same,max response,[1],8.07%
same,max response,[6],-1.78% and -16.4%
same,outcome,[7],inactive
same,Potency,[2],inactive
O=S(=O)(O)O,outcome,[5],inactive
same,max response,[4],-6.94% and 4.69%
same,max response,[1],-4.98%
same,max response,[6],9.97% and -5.38%
same,outcome,[7],inactive
same,Potency,[2],inactive
COC(C(=O)C(O)C(C)O)C1Cc2cc3cc(OC4CC(OC5CC(O)C(O)C(C)O5)C(O)C(C)O4)c(C)c(O)c3c(O)c2C(=O)C1OC1CC(OC2CC(OC3CC(C)(O)C(O)C(C)O3)C(O)C(C)O2)C(O)C(C)O1 (stereo not given),Potency,[2],inactive
CN(C)CC/C=C1/c2ccccc2CSc2ccccc21,Potency,[2],inactive
CCc1ccc2c(c1)N(CC(C)CN(C)C)c1ccccc1S2 (stereo not given),Potency,[2],inactive
NCc1ccccc1CC(=O)N[C@@H]1C(=O)N2C(C(=O)O)=C(CSc3nnnn3CC(=O)O)CS[C@H]12,max response,[1],5.62%
same,Potency,[2],inactive
CC(=O)OCC(=O)[C@@]12OC3(CCCC3)O[C@@H]1C[C@H]1[C@@H]3CCC4=CC(=O)C=C[C@]4(C)[C@@]3(F)[C@@H](O)C[C@@]12C,Potency,[2],inactive
CCCCCCCC(=O)O,outcome,[5],inactive
same,max response,[4],3.78% and 1.59%
same,max response,[1],10%
same,max response,[6],-4.48% and -6.78%
same,outcome,[7],inactive
same,Potency,[2],inactive
CC[C@@]1(O)C(=O)OCc2c1cc1n(c2=O)Cc2cc3c([N+](=O)[O-])cccc3nc2-1,max response,[1],2.02%
same,Potency,[3],0.794 µM (active)
CCCCC(CC)COC(=O)CC(C(=O)OCC(CC)CCCC)S(=O)(=O)O (stereo not given),max response,[4],-6.73%
same,max response,[1],-7.18% and 8.87%
same,max response,[6],-6.91%
same,outcome,[7],inactive
same,Potency,[2],inactive
CCCCCCCC/C=C\CCCCCCCC(=O)O,outcome,[5],inactive
same,max response,[4],-10.5% and 3.78%
same,max response,[1],5.58%
same,max response,[6],-8.54% and -13.9%
same,outcome,[7],inactive
same,Potency,[2],inactive
C#C[C@]1(O)CC[C@H]2[C@@H]3CCC4=C/C(=N/O)CC[C@@H]4[C@H]3CC[C@@]21CC,max response,[1],-2.15%
same,Potency,[3],inactive
CC1(C)C(C=C(Cl)Cl)C1C(=O)OCc1cccc(Oc2ccccc2)c1 (stereo not given),max response,[4],-3.1% [middle of 4 runs]
same,max response,[1],-8.09%
same,max response,[6],-9.26% [middle of 4 runs]
same,outcome,[7],inactive
same,Potency,[2],inactive
CC1=CCC(C(C)(C)O)CC1 (stereo not given),max response,[4],3.37%
same,max response,[1],-0.0478%
same,max response,[6],-13.3%
same,outcome,[7],inactive
same,Potency,[2],inactive
CC(C)=O,outcome,[5],inactive
same,max response,[4],-3.47%
same,max response,[1],-8.02%
same,max response,[6],-4.51%
same,outcome,[7],inactive
same,Potency,[2],inactive
